The list is not random: actives were taken first. Their share in the collection is about 3.3%.
Vaccinia Venus – inhibitors of vaccinia virus (Venus reporter). Potency, µM (highest dose often 36.5 µM), actives largely listed as inhibitors. 330,000 compounds, 0.46% hits. AID 720580. Vaccinia virus Venus reporter expression, fluorescence; calls by dose curve; tested in A549 cells; further: nearly all actives have a fitted effect of over 30% in size
Vaccinia mCherry – inhibitors of vaccinia virus infection (mCherry reporter signal); Vaccinia virus mCherry reporter infection, fluorescence; Potency, µM (highest dose often 36.5 µM), actives largely listed as inhibitors; 310,000 compounds, 0.63% hits; AID 720579; calls by dose curve; tested in A549 cells; further: nearly all actives have a fitted effect of over 35% in size
HCV inhibitor – blocks hepatitis C virus; Huh7.5.1 HCVcc-Cre infection, luciferase reporter, 44 h; Potency, µM (doses to about 41.8 µM), hits mostly inhibitors; 340,000 compounds, 3.4% hits; active means well fitted inhibition curve with a large enough effect; inconclusive means small, poorly fitted or top-dose-only effect, or another doubt; inactive means no such curve, though single readings can be large or run the other way
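Infectious HCVcc-Cre (~0.5 moi) was added to cells just after compound, with cells seeded 4 h earlier at 1,000 per well. Luciferase activity after 44 h culture reported infection; substrate was incubated 15 min at room temperature before reading.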
Large screens that a line does not name were inactive.

O=C1c2ccccc2C(=O)c2c1cccc2N(CCO)CCO	none
Cc1ccc(C)c2c1cc(C)c1nnc(SCC(=O)N3CCCc4ccccc43)n12	none
C=C1Nc2ccccc2C(=O)N1c1ccc(C(=O)N2CCN(C(=O)c3ccco3)CC2)cc1	none (no result: HCV inhibitor)
C=CCN=c1scc(-c2ccccc2)n1/N=C/c1ccccn1	Vaccinia mCherry 2.2µM, HCV inhibitor 14µM
Cc1c(Cl)cccc1NC(=O)c1cc(-c2cccc(Cl)c2)on1	none (no result: HCV inhibitor)
COCCCn1c(SCC(=O)NC2CCS(=O)(=O)C2)nnc1-c1ccc(Cl)cc1 (stereo not drawn)	none (no result: Vaccinia Venus, Vaccinia mCherry)
Cc1ccc(S(=O)(=O)NCCC(=O)N2CCCCCCC2)cc1C	none
Cc1cc(SCC(=O)N2CCCC2)nc2ccccc12	none (no result: Vaccinia Venus, Vaccinia mCherry)
c1ccc(Nc2nc(-c3ccncc3)cs2)cc1	HCV inhibitor inconclusive (no result: Vaccinia mCherry)
COc1ccc(OC)c(-c2csc(NC(=O)Cc3cccs3)n2)c1	HCV inhibitor inconclusive
CCn1c(=N)n(CC(O)COc2ccc(C)cc2)c2ccccc21 (stereo not drawn)	HCV inhibitor inconclusive
O=C(Nc1ccncc1)Nc1cccc(Cl)c1Cl	HCV inhibitor 6.3µM (no result: Vaccinia Venus, Vaccinia mCherry)
CCOC(=O)C(CCc1ccccc1)NC(C)C(=O)N1CCCC1C(=O)O (stereo not drawn)	none (no result: HCV inhibitor)
CC(C)Cc1nc2oc3c(NCC4CCCO4)ncnc3c2c2c1CCC2 (stereo not drawn)	HCV inhibitor 14µM (no result: Vaccinia Venus, Vaccinia mCherry)
CCOC(=O)C1=CCN(S(=O)(=O)c2ccccc2Br)C1c1cccc(C)c1 (stereo not drawn)	none (no result: HCV inhibitor)
COc1ccc(C2CC(c3cccs3)=NN2C(=O)c2ccc(Br)o2)cc1 (stereo not drawn)	Vaccinia mCherry inconclusive, HCV inhibitor 10µM
CCc1ccc(C(=O)c2cn(CC(=O)NCCc3ccc(OC)c(OC)c3)c3nc(C)ccc3c2=O)cc1	none (no result: HCV inhibitor)
CC(C)CNC(=O)c1ccc(COc2ccc(Cl)cc2Cl)o1	Vaccinia Venus inconclusive, HCV inhibitor 13µM
CCCCSCCCNC(=O)c1cn(C)c2ccc(S(=O)(=O)N3CCCCCC3)cc2c1=O	none (no result: HCV inhibitor)
COc1ccccc1OCCNC(=O)c1cc(C2CC2)nc2c1cnn2C(C)C	HCV inhibitor 1.26µM
CC1(C)C[C@H]2C3=CCC4[C@@]5(C)CC[C@H](O)[C@@](C)(CO)C5CC[C@@]4(C)[C@]3(C)C[C@@H](O)[C@@]2(CO)[C@@H](O)[C@@H]1O (stereo partly drawn)	none
COC(=O)c1ccc2c(=O)n(CCCCCC(=O)N3CCN(c4ccc(Cl)cc4)CC3)c(=O)[nH]c2c1	none (no result: HCV inhibitor)
COc1cc(OC)c2c(=O)cc(-c3ccccc3)oc2c1	HCV inhibitor inconclusive
CCc1cc2c(=O)[nH]c(N3CCCC3)nc2s1	none
COC(=O)c1c(OCc2ccccn2)cc(=O)n2c1CCN(C(=O)c1cc(C(C)C)nn1C)CC2	none (no result: HCV inhibitor)
C=CCn1c(SCC(=O)NNC(=O)Nc2ccc(C)cc2)nnc1-c1ccccc1	none (no result: Vaccinia Venus, Vaccinia mCherry)
COC(=O)c1ccc(Oc2nc(SC)nc(N(C)C)n2)cc1	none
COC(=O)c1ccccc1NC1=C/C(=N\S(=O)(=O)c2ccc(C(=O)O)cc2)c2ccccc2C1=O	Vaccinia Venus inconclusive, Vaccinia mCherry 25.1µM, HCV inhibitor 10µM
C/C(CC(=O)NC(C)(C)C)=N\NC(N)=S	Vaccinia Venus inconclusive, Vaccinia mCherry 10µM
COc1ccccc1NC(=O)c1ccc(-c2ccc(Br)cc2)o1	Vaccinia Venus inconclusive, Vaccinia mCherry inconclusive, HCV inhibitor 8.91µM
COc1ccccc1CN1CCC(CNC(=O)c2cnn(-c3ccc(Cl)cc3)c2C2CCN(C(=O)OC(C)(C)C)CC2)CC1	Vaccinia mCherry inconclusive (no result: HCV inhibitor)
CC(C)(C)c1csc(NC(=O)c2ccccc2O)n1	Vaccinia Venus inconclusive, Vaccinia mCherry inconclusive, HCV inhibitor 22µM
O=c1c2ccccc2sc2ccc(C#CC3(O)CCCCC3)cc12	Vaccinia Venus inconclusive, HCV inhibitor inconclusive
C/C(CC(=O)NC(C)(C)C)=N\NC(=O)c1ccccc1N	none
COC(CN(C(=O)CCl)C(C(=O)NC1CCCCC1)c1ccccc1C)OC (stereo not drawn)	Vaccinia Venus 11.2µM, Vaccinia mCherry 12.6µM, HCV inhibitor 10µM
CC(=O)C1=C(C)NC(SCC(=O)c2ccc(C)cc2)=C(C#N)C1c1ccco1 (stereo not drawn)	HCV inhibitor 7.1µM (no result: Vaccinia Venus, Vaccinia mCherry)
CCCc1ccc(S(=O)(=O)NCCc2ccncc2)cc1	HCV inhibitor inconclusive
COc1ccc(CCNC(=O)c2cc(C3CC3)nc3c2cnn3C(C)C)cc1	HCV inhibitor 10µM (no result: Vaccinia Venus, Vaccinia mCherry)
CCCN(CCC)c1ccc(/C=C/c2ccnc3ccccc23)cc1	none (no result: HCV inhibitor)
CCOC(=O)c1c(C)nc2c(c(SC)nn2-c2ccccc2)c1N	HCV inhibitor 10µM (no result: Vaccinia mCherry)
Cc1cc(C)c2oc(-c3ccc(Cl)c(NC(=O)c4cccs4)c3)nc2c1	none (no result: HCV inhibitor)
CCOc1ccc2oc(C(=O)Nc3cc(C)ccn3)c(C)c2c1	none
COc1cc2c(cc1NC(=S)Nc1cccc(C(F)(F)F)c1)oc1ccccc12	Vaccinia mCherry inconclusive, HCV inhibitor 10µM

Bioassay records (PubChem)
